Data on ten molecules can be found in PubChem BioAssay (NCATS).

Structures are written as SMILES. Inconclusive results are not listed. Calls of active or inactive are those of the source. Unless noted, calls follow the shape of the dose curve; as a rule, active = well fitted inhibition curve with a large enough effect; inconclusive = small, poorly fitted or top-dose-only effect; inactive = flat fitted curve, though single readings scatter.

The nature of experiment [1]: qHTS profiling for inhibitors of Plasmodium falciparum proliferation (AID 504749).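 Also: 0% = DMSO vehicle and full inhibition = artemisinin control; nearly all actives have a fitted effect of over 60% in size.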 The settings on record: P. falciparum in erythrocytes, SYBR Green DNA, 72 h. A digest of the protocol: (§1)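 Parasite proliferation within erythrocytes, 72 h exposure. Endpoint: SYBR Green I fluorescence after overnight lysis at room temperature. Controls: 0.29 uM artemisinin, DMSO.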
(In general: Quantitative high-throughput screening tests each substance at several concentrations.)

For a further experiment, the system named is 3D7. Described as above. Conditions: P. falciparum in erythrocytes, SYBR Green DNA, 72 h; series mostly up to 28.7 µM. The method, boiled down:
as §1

Another experiment deals with 7G8. The description is as above. The settings on record: P. falciparum in erythrocytes, SYBR Green DNA, 72 h; series mostly up to 28.7 µM. The method, boiled down: as §1
In the next experiment the test system is AA1029. The experiment is described as above. Conditions: P. falciparum in erythrocytes, SYBR Green DNA, 72 h; series mostly up to 28.7 µM. A digest of the protocol: as §1
For a further experiment, the system named is AS120. The description is as above. The settings on record: P. falciparum in erythrocytes, SYBR Green DNA, 72 h; series mostly up to 28.7 µM. The method, boiled down: as §1
The next experiment concerns ATS189. The experiment is described as above. Conditions: P. falciparum in erythrocytes, SYBR Green DNA, 72 h; series mostly up to 28.7 µM. The method, boiled down:
as §1

For another experiment, the system named is ATS95. The experiment is described as above. Conditions: P. falciparum in erythrocytes, SYBR Green DNA, 72 h; series mostly up to 28.7 µM. A digest of the protocol:
as §1

For the next experiment, the system named is C2A. The experiment is described as above. The settings on record: P. falciparum in erythrocytes, SYBR Green DNA, 72 h; series mostly up to 28.7 µM. The method, boiled down: as §1
Another experiment relates to CP185. The description is as above. The settings on record: P. falciparum in erythrocytes, SYBR Green DNA, 72 h; series mostly up to 28.7 µM. The method, boiled down:
as §1

The test system of the next experiment is CP191. Described as above. The settings on record: P. falciparum in erythrocytes, SYBR Green DNA, 72 h; series mostly up to 28.7 µM. A digest of the protocol:
as §1

In the next experiment the test system is CP192. The description is as above. The settings on record: P. falciparum in erythrocytes, SYBR Green DNA, 72 h; series mostly up to 28.7 µM. A digest of the protocol:
as §1

In a further experiment the test system is CP194. The experiment is described as above. The settings on record: P. falciparum in erythrocytes, SYBR Green DNA, 72 h; series mostly up to 28.7 µM. A digest of the protocol: as §1
For another experiment, the system named is CP201. The description is as above. The settings on record: P. falciparum in erythrocytes, SYBR Green DNA, 72 h; series mostly up to 28.7 µM. A digest of the protocol: as §1
The subject of another experiment is CP203. Described as above. Conditions: P. falciparum in erythrocytes, SYBR Green DNA, 72 h; series mostly up to 28.7 µM. The method, boiled down: as §1
A further experiment relates to CP211. Described as above. Conditions: P. falciparum in erythrocytes, SYBR Green DNA, 72 h; series mostly up to 28.7 µM. The method, boiled down: as §1
A further experiment relates to CP215. The description is as above. The settings on record: P. falciparum in erythrocytes, SYBR Green DNA, 72 h; series mostly up to 28.7 µM. The method, boiled down:
as §1

A further experiment concerns CP217. The description is as above. Conditions: P. falciparum in erythrocytes, SYBR Green DNA, 72 h; series mostly up to 28.7 µM. The method, boiled down:
as §1

The subject of another experiment is CP237. Described as above. Conditions: P. falciparum in erythrocytes, SYBR Green DNA, 72 h; series mostly up to 28.7 µM. The method, boiled down:
as §1

The nature of experiment [2]: qHTS drug screen for cell cycle checkpoint inhibitors in PARPi-resistant BRCA-mutant ovarian cancer cell lines. (AID 1963452; calls by dose curve; also: potency is read from the fitted curve at half-maximal effect). The settings on record: PEO1/OlaR viability, CellTiter-Glo luminescence, 96 h; for Z-AUC: stronger effect = lower value. The method, boiled down: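 PEO1, PEO4 and PEO1/OlaR ovarian cancer cells, 600 per well, exposed 96 h at 37C to a dilution series. Viability read by CellTiter-Glo luminescence, normalized to DMSO and empty wells; activity summarized as Z-AUC.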

[3] abbreviates: at 12.8 µM (top of the series), parasite line A.
The mark [4] stands for this setting: at 12.8 µM (top of the series), parasite line B.
The mark [5] stands for this setting: measured here: PEO1 parental Z-AUC.

Consider `C[C@H](O)C(=O)Nc1c(I)c(C(=O)NC(CO)CO)c(I)c(C(=O)NC(CO)CO)c1I`, for which the activity, negative = inhibition in experiment [1] (setting [3]) was -8.8% (inactive); in experiment [1] (setting [4]), 10.5% (inactive). Also, the Potency entry in the experiment on 3D7, in the experiment with 7G8, in the experiment on AA1029, with AS120, in the experiment with ATS189 and in the experiment with ATS95 was “inactive” each time. For the same molecule, the Potency entry in the experiment on C2A, with CP185, with CP191, in the experiment with CP192, in the experiment on CP194 and in the experiment with CP201 was “inactive” each time. The Potency result in the experiment on CP203, with CP211, in the experiment on CP215, in the experiment on CP217 and in the experiment on CP237 was “inactive” in each case.

Take `CC(=O)N(O)CCCCCNC(=O)CCC(=O)N(O)CCCCCNC(=O)CCC(=O)N(O)CCCCCN`: the results for the Z-AUC in experiment [2], in [2] (setting [5]) and in experiment [2] (measured here: PEO4 Z-AUC) were -0.069 (inactive), -0.402 and -0.683, respectively. Moreover, the activity, negative = inhibition is 5.32% (inactive) in experiment [1] (setting [3]) and 1.3% (inactive) in experiment [1] (setting [4]). Further, the Potency result with 3D7, in the experiment with 7G8, in the experiment with AA1029, with AS120, with ATS189 and in the experiment on ATS95 was “inactive” each time. The Potency result with C2A, in the experiment with CP185, with CP191, in the experiment with CP192, in the experiment on CP194 and in the experiment with CP201 was “inactive” each time. The Potency entry in the experiment on CP203, in the experiment on CP211, in the experiment with CP215, in the experiment with CP217 and with CP237 was “inactive” each time.

For the molecule `C[C@]12CCC(=O)C=C1[C@@H]1C[C@@H]1[C@H]1[C@@H]3[C@@H]4C[C@@H]4[C@@]4(CCC(=O)O4)[C@@]3(C)CC[C@@H]12`, the Z-AUC in experiment [2] is 1.29 (inactive); in experiment [2] (setting [5]), 0.636; in experiment [2] (measured here: PEO4 Z-AUC), 1.11.

Consider `C[C@]12C=CC(=O)C=C1CC[C@@H]1[C@@H]2[C@@H](O)C[C@@]2(C)[C@H]1CC[C@]2(O)C(=O)CO`, for which the Z-AUC in [2] is -0.821 (inactive); in experiment [2] (setting [5]), 0.0884; in experiment [2] (measured here: PEO4 Z-AUC), -0.444.

In the case of `CC(=O)Oc1ccc(C(=C2CCCCC2)c2ccc(OC(C)=O)cc2)cc1`, the activity, negative = inhibition is 6.38% (inactive) in [1] (at 28.7 µM (top of the series), parasite line A) and 9.72% (inactive) in experiment [1] (at 28.7 µM (top of the series), parasite line B). The Potency entry in the experiment on 3D7, with 7G8, in the experiment with AA1029, with AS120, in the experiment with ATS189 and in the experiment with ATS95 was “inactive” each time. Further, the Potency entry in the experiment with C2A, in the experiment on CP185, with CP191, in the experiment with CP192, in the experiment with CP194 and in the experiment on CP201 was “inactive” in each case. The Potency result with CP203, in the experiment on CP211, in the experiment with CP215, in the experiment on CP217 and with CP237 was “inactive” each time.

On to `CCCCOc1ccc(C(=O)CCN2CCCCC2)cc1`, for which the activity, negative = inhibition was 2.86% (inactive) in experiment [1] (setting [3]) and -20.7% (inactive) in experiment [1] (setting [4]). Further, the Potency result with 3D7, in the experiment with 7G8, in the experiment with AA1029, in the experiment with AS120, in the experiment on ATS189 and with ATS95 was “inactive” throughout. In addition, the Potency entry in the experiment on C2A, in the experiment with CP185, in the experiment on CP191, in the experiment with CP192, with CP194 and in the experiment on CP201 was “inactive” throughout. Besides, the Potency result in the experiment with CP203, in the experiment on CP211, with CP215, in the experiment on CP217 and with CP237 was “inactive” each time.

Take `Nc1ccn([C@@H]2O[C@H](CO)[C@@H](O)C2(F)F)c(=O)n1`: in [2], the Potency is 7.8 nM (active). For the same molecule, the values for the Z-AUC in experiment [2] (setting [5]) and in experiment [2] (measured here: PEO4 Z-AUC) were -3.27 and -1.86, respectively.

As to `C[C@]12CC[C@@H]3c4ccc(O)cc4CC[C@H]3[C@@H]1C[C@@H](O)[C@@H]2O`, the Z-AUC in experiment [2] is -0.032 (inactive); in experiment [2] (setting [5]) it was 0.00281; in experiment [2] (measured here: PEO4 Z-AUC) it was 0.225.

For `COc1cccc2c1C(=O)c1c(O)c3c(c(O)c1C2=O)C[C@@](O)(C(=O)CO)C[C@@H]3O[C@H]1C[C@H](N)[C@H](O)[C@H](C)O1`, the results for the Z-AUC in [2], in [2] (setting [5]) and in experiment [2] (measured here: PEO4 Z-AUC) were -0.906 (inactive), -0.971 and -0.369, respectively.

`CN(C)CC/C=C1/c2ccccc2COc2ccc(CC(=O)O)cc21`: the results for the Z-AUC in experiment [2], in experiment [2] (setting [5]) and in experiment [2] (measured here: PEO4 Z-AUC) were -0.218 (inactive), 0.35 and -0.471, respectively.
